In PubChem BioAssay:
Several values for one entry are separate records, joined by “and”; a condition that tells them apart may be missing. Equal entries are not always repeated. Activity calls are given as the source filed them. No rule for the calls is given here.

Experiment: kinase inhibitors against Plasmodium liver-stage infection, cell-based, known kinase inhibitor set, luminescence, hepatoma host viability (AID 624392);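 also: infected cells incubated roughly two days before readout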
Conditions: Plasmodium liver stage in hepatoma cells, luciferase luminescence, concentration not given here; liver cell % of control: measured here: host liver cell viability; parasite % of control: stronger effect = lower value

Structure (SMILES) | liver cell % of control | parasite % of control
COc1cc(NC(=O)c2cnc(N)o2)cc(C(=O)Nc2cccc(C(F)(F)F)c2)c1 | 87.7% | 106% (inactive)
COc1cc(NC(=O)c2cc(C)on2)cc(C(=O)Nc2cccc(C(F)(F)F)c2)c1 | 96.5% | 66.6% (inactive)
CCN1CCN(Cc2ccc(NC(=O)c3cc(NC(=O)c4cncc(-c5ccc(C#N)cc5)c4)cc(OC)c3)cc2C(F)(F)F)CC1 | 77.4% | 95.5% (inactive)
COc1cc(NC(=O)c2cncc(-c3ccc(C#N)cc3)c2)cc(C(=O)Nc2cccc(C(F)(F)F)c2)c1 | 98.8% | 101% (inactive)
CC(C)(C)OC(=O)NC(COc1cncc(Br)c1)Cc1c[nH]c2ccccc12 (stereo unspecified) | 95.1% | 98.7% (inactive)
Cc1cn(-c2cc(NC(=O)c3ccc(C)c(NC(=O)c4cccc(-c5cn[nH]c(=O)c5)c4)c3)cc(C(F)(F)F)c2)cn1 | 97.4% | 93.8% (inactive)
COc1cc(NC(=O)c2ccno2)cc(C(=O)Nc2cccc(C(F)(F)F)c2)c1 | 96.7% | 70% (inactive)
NS(=O)(=O)c1ccc(-c2ccc(C=C3SC(=O)NC3=O)o2)cc1 | 89% | 18.1% (active)
COc1cc(C(=O)NC2CCN(C)CC2)ccc1Nc1ncc2c(n1)N(Cc1ccccc1)CCC(=O)N2C | 97.7% | 579% (inactive)
COc1cc(NC(=O)c2ccnc(N)c2)cc(C(=O)Nc2cccc(C(F)(F)F)c2)c1 | 96.6% | 89.2% (inactive)
C=CC(=O)Nc1ccc(Nc2nc(NC3CCC(N(C)C)CC3)nc3c2ncn3C(C)C)cc1 (stereo unspecified) | 57.1% | 6.69% (inactive)
NS(=O)(=O)c1ccc(-c2cccc(C=C3SC(=O)NC3=O)c2)cc1 | 87.7% | 17% (inactive)
CC(C)n1cnc2c(N(Cc3ccccc3)c3cccc(Cl)c3)nc(N(CCN(C)C)Cc3ccccc3)nc21 | 82.6% | 9.42% (active)
COc1cc(N2CCC(O)CC2)ccc1Nc1nnc(Cl)c(Nc2ccccc2S(C)(=O)=O)n1 | 86.2% | 80.5% (inactive)
CC(C)C(CO)Nc1nc(Nc2ccc(S(=O)(=O)O)c(N)c2)c2ncn(C(C)C)c2n1 (stereo unspecified) | 101% | 105% (inactive)
C=CC(=O)Nc1cccc(N2C(=O)N(c3c(Cl)c(OC)cc(OC)c3Cl)Cc3cnc(NCCCCN(CC)CC)nc32)c1 | 104% | 107% (inactive)
O=C(Nc1ccc(-c2csc(Nc3ccccc3)n2)cc1)c1ccccc1 | 102% | 204% (inactive)

Structure (SMILES) | liver cell % of control | parasite % of control
CCN1CCN(Cc2ccc(NC(=O)c3cc(NC(=O)c4nccnc4N)cc(OC)c3)cc2C(F)(F)F)CC1 | 98.4% | 64.5% (inactive)
Cn1c(C2=C(c3c4n(c5ccccc35)CCC(CN)C4)C(=O)NC2=O)cc2ccccc21 (stereo unspecified) | 41.8% and 77.6% and 88.8% | 3.36% (inactive) and 70.7% (inactive) and 90.3% (inactive)
NC(=O)c1cccc(-c2cc(Oc3ccc(OC(F)(F)F)cc3)ncn2)c1 | 101% | 113% (inactive)
Cc1ccc(C(=O)Nc2cccc(C(F)(F)F)c2)cc1NC(=O)c1nccn1C | 99.8% | 33.1% (inactive)
CC(C)n1cnc2c(NCc3ccccc3)nc(NCc3ccccc3)nc21 | 91.8% | 83.2% (inactive)
O=C(Nc1ccc(-c2csc(Nc3ccccc3)n2)cc1)c1cc([N+](=O)[O-])cc(C(F)(F)F)c1 | 102% | 102% (inactive)
COc1cc(NC(=O)c2cnc(N)s2)cc(C(=O)Nc2cccc(C(F)(F)F)c2)c1 | 98.2% | 79% (inactive)
NC1=NC(=O)C(=Cc2cccc(-c3ccc(S(N)(=O)=O)cc3)c2)S1 | 98% | 377% (inactive)
O=C(Nc1cccc(-c2csc(Nc3ccccc3)n2)c1)c1ccccc1 | 102% | 31.8% (inactive)
Cc1ccc([N+](=O)[O-])cc1S(=O)(=O)N(C)N=Cc1c[nH]c2ccc(Br)c[n+]12 | 93% | 3.49% (active)
CCN1CCN(Cc2ccc(NC(=O)c3ccc(C)c(NC(=O)c4csc(-c5ccncc5)n4)c3)cc2C(F)(F)F)CC1 | 99.6% | 126% (inactive)
C=CC(=O)Nc1ccc(Oc2nc(Nc3ccc(N4CCN(C)CC4)cc3OC)ncc2Cl)cc1 | 97.7% | 126% (inactive)
COc1cc(NC(=O)c2ccnnc2)cc(C(=O)Nc2cccc(C(F)(F)F)c2)c1 | 93.4% | 97.5% (inactive)
CC(C)C(CO)Nc1nc(Nc2cc(C(=O)O)cc(C(=O)O)c2)c2ncn(C(C)C)c2n1 (stereo unspecified) | 107% | 38% (inactive)
COC(=O)c1ccc2c(c1)[nH]c(=O)c1c(Nc3ccc(OC(F)(F)F)cc3)ncnc12 | 107% | 97.4% (inactive)
CCN1CCN(Cc2ccc(NC(=O)c3ccc(C)c(NC(=O)C4=NN(c5ccccc5)C(=O)C4)c3)cc2C(F)(F)F)CC1 | 101% | 72.3% (inactive)
